Measurements from the supplement of paper PMC11732987, “Enantioselective OTUD7B fragment discovery through chemoproteomics screening and high-throughput optimisation” (Communications Chemistry, 2025).

What was measured:
Test in all cases: log2 ratio of Biotin-Ahx-Ub-VS probe labelling (fragment/DMSO); higher = less target engagement (more negative = stronger competition), active = hit call of the paper (q ≤ 0.05, log2 ratio ≤ -1)
Conditions in all cases: compound concentration: 200 uM; treatment time: 3 h
USP9X = USP9X (UniProt Q93008)
Outline: (§1)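 Labelled DUBs from HEK293T lysate were NeutrAvidin-enriched, digested with LysC and trypsin, and run by diaPASEF LC-MS/MS. Before that, each 495 µg sample in Tris/CHAPS/IGEPAL buffer with protease inhibitors was treated in triplicate with fragment at 200 µM or vehicle for 3 h, then with Biotin-Ahx-Ub-VS at 0.5 µM final for 1 h. Values are average log2 ratios of fragment over vehicle by unpaired t-test, based on global-median-normalised Spectronaut label-free quantities from proteins with ≥2 unique peptides.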

UniProt O00487 = target: UniProt O00487
Outline: as §1

UniProt O00507 = target: UniProt O00507
Outline: as §1

UniProt P51784 = target: UniProt P51784
Outline: as §1

UniProt Q5T2D3 = target: T1, UniProt Q5T2D3
T1 sequence (whole entry): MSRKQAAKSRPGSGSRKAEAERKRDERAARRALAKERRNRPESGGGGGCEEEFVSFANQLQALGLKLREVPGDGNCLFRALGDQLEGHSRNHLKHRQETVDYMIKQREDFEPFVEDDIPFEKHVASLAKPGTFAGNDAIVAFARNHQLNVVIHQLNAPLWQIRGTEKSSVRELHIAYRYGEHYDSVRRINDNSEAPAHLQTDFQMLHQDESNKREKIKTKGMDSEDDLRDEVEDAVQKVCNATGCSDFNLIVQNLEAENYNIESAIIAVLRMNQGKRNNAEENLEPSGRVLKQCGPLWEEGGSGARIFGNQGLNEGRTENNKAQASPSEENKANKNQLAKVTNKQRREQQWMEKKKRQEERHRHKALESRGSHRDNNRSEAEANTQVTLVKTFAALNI
Outline: as §1

UniProt Q8TE49 = target: T2, UniProt Q8TE49
T2 sequence (whole entry): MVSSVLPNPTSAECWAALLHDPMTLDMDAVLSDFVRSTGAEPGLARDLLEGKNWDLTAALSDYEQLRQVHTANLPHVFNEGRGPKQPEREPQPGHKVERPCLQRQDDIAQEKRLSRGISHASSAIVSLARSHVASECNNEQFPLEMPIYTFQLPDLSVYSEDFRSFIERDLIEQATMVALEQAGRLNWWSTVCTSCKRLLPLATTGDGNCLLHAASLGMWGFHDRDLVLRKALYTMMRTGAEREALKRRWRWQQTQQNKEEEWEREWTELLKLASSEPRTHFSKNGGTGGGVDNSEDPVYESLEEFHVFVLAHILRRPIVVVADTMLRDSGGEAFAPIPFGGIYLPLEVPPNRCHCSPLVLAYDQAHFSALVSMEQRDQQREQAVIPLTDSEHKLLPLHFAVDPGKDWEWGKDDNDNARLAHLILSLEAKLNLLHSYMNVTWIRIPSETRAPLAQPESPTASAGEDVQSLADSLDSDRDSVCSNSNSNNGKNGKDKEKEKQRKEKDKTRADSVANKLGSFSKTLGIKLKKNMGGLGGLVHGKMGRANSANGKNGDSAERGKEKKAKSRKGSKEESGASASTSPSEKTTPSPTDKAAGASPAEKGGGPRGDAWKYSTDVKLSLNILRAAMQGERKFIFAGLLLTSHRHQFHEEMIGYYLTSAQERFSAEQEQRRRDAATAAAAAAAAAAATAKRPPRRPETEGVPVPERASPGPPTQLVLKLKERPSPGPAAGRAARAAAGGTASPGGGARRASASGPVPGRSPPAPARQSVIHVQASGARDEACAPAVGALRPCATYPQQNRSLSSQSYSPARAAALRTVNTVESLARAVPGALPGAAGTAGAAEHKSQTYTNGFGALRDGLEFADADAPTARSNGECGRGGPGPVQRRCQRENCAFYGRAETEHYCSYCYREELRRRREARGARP
Outline: as §1

UniProt Q9P2H5 = target: T3, UniProt Q9P2H5
T3 sequence (whole entry): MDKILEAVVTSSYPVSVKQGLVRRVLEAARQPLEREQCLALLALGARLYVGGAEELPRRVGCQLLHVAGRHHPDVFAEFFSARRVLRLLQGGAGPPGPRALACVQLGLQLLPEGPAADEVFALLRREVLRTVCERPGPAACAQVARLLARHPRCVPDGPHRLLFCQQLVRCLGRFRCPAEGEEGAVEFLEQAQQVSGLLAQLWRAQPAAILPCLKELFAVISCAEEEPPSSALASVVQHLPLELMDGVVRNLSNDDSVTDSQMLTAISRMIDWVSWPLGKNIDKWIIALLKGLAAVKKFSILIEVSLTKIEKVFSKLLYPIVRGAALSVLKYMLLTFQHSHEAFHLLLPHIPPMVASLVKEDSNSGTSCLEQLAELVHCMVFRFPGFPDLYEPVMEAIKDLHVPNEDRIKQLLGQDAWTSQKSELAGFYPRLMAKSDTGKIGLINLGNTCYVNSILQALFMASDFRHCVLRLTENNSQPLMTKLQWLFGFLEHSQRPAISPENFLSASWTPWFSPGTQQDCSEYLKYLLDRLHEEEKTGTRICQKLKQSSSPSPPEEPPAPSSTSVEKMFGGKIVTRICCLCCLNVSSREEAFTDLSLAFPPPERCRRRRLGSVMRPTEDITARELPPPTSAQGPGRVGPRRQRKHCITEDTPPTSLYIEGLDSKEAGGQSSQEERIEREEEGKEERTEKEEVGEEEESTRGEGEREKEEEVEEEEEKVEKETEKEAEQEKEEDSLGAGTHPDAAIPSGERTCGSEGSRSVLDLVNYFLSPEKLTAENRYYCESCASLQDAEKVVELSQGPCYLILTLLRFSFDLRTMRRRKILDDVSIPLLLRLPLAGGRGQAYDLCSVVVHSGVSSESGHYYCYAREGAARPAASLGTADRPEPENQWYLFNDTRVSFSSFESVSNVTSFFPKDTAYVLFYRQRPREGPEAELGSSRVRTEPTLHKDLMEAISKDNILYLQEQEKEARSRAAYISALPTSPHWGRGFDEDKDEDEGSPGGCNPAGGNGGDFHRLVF
Outline: as §1

UniProt Q9UGI0 = target: T4, UniProt Q9UGI0
T4 sequence (whole entry): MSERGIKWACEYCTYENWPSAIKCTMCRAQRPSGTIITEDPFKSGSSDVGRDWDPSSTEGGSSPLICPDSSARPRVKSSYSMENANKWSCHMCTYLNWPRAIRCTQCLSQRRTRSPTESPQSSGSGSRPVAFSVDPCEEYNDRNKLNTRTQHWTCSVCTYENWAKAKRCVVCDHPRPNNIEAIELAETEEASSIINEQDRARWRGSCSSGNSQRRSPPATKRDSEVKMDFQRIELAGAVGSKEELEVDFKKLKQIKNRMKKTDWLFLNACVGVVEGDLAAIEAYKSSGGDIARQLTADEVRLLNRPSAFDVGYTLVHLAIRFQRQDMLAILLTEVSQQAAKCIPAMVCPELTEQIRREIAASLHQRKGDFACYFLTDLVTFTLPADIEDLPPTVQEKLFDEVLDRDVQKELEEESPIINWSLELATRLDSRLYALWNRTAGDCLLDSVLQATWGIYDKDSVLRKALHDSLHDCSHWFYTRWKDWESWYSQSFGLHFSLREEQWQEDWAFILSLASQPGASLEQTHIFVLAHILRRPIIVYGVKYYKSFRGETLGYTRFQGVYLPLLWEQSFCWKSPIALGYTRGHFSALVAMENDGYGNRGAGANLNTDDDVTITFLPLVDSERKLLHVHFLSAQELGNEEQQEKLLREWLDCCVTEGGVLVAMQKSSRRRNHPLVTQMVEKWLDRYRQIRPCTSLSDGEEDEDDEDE
Outline: as §1

YOD1 = target: T5, YOD1 (UniProt Q5VVQ6)
T5 sequence (whole entry): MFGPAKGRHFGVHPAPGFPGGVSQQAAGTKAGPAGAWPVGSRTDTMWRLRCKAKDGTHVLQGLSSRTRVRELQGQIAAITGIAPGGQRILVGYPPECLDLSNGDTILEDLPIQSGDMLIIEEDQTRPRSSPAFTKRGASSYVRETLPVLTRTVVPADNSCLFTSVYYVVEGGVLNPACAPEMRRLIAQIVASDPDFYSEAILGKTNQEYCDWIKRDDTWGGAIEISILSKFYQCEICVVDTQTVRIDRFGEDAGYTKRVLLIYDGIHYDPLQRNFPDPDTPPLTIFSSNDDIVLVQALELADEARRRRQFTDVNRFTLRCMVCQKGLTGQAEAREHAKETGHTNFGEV
Outline: as §1

Measured: log2 ratio of Biotin-Ahx-Ub-VS probe labelling

UniProt O00487, sequence (O00487 whole entry): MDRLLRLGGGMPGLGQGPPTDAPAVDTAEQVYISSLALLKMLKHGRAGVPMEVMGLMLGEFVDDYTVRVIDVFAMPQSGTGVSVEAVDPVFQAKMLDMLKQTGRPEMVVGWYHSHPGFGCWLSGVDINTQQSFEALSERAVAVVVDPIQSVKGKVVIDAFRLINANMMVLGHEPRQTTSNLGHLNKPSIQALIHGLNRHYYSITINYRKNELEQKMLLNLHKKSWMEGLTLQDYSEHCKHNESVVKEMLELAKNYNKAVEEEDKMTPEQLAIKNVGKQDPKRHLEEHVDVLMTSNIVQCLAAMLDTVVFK
UniProt P51784, sequence (P51784 whole entry): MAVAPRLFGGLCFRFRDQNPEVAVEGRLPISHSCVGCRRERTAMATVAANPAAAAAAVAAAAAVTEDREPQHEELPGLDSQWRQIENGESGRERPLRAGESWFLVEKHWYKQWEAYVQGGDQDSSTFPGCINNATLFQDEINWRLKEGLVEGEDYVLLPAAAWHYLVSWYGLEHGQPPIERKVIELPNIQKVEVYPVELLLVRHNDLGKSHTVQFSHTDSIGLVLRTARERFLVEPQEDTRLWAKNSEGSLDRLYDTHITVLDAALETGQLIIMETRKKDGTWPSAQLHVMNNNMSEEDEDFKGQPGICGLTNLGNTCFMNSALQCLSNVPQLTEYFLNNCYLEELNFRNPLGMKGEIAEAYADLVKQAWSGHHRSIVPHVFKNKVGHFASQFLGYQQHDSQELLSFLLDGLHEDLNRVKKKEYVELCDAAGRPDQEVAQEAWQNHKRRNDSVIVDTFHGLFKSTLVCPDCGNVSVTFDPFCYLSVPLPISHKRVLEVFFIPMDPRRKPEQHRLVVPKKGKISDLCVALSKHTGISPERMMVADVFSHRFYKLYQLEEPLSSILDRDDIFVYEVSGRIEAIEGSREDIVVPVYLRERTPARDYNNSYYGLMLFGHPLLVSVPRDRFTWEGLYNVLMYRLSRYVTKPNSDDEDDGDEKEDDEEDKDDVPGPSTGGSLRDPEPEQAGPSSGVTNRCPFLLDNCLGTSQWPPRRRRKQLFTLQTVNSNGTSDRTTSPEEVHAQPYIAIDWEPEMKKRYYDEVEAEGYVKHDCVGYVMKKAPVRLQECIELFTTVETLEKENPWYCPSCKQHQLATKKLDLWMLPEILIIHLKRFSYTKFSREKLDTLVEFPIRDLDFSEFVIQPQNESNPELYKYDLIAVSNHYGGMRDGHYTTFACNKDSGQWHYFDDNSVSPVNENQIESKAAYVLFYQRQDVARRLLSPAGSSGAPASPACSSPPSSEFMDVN
USP9X, sequence (Q93008 whole entry, the tested form may be a part): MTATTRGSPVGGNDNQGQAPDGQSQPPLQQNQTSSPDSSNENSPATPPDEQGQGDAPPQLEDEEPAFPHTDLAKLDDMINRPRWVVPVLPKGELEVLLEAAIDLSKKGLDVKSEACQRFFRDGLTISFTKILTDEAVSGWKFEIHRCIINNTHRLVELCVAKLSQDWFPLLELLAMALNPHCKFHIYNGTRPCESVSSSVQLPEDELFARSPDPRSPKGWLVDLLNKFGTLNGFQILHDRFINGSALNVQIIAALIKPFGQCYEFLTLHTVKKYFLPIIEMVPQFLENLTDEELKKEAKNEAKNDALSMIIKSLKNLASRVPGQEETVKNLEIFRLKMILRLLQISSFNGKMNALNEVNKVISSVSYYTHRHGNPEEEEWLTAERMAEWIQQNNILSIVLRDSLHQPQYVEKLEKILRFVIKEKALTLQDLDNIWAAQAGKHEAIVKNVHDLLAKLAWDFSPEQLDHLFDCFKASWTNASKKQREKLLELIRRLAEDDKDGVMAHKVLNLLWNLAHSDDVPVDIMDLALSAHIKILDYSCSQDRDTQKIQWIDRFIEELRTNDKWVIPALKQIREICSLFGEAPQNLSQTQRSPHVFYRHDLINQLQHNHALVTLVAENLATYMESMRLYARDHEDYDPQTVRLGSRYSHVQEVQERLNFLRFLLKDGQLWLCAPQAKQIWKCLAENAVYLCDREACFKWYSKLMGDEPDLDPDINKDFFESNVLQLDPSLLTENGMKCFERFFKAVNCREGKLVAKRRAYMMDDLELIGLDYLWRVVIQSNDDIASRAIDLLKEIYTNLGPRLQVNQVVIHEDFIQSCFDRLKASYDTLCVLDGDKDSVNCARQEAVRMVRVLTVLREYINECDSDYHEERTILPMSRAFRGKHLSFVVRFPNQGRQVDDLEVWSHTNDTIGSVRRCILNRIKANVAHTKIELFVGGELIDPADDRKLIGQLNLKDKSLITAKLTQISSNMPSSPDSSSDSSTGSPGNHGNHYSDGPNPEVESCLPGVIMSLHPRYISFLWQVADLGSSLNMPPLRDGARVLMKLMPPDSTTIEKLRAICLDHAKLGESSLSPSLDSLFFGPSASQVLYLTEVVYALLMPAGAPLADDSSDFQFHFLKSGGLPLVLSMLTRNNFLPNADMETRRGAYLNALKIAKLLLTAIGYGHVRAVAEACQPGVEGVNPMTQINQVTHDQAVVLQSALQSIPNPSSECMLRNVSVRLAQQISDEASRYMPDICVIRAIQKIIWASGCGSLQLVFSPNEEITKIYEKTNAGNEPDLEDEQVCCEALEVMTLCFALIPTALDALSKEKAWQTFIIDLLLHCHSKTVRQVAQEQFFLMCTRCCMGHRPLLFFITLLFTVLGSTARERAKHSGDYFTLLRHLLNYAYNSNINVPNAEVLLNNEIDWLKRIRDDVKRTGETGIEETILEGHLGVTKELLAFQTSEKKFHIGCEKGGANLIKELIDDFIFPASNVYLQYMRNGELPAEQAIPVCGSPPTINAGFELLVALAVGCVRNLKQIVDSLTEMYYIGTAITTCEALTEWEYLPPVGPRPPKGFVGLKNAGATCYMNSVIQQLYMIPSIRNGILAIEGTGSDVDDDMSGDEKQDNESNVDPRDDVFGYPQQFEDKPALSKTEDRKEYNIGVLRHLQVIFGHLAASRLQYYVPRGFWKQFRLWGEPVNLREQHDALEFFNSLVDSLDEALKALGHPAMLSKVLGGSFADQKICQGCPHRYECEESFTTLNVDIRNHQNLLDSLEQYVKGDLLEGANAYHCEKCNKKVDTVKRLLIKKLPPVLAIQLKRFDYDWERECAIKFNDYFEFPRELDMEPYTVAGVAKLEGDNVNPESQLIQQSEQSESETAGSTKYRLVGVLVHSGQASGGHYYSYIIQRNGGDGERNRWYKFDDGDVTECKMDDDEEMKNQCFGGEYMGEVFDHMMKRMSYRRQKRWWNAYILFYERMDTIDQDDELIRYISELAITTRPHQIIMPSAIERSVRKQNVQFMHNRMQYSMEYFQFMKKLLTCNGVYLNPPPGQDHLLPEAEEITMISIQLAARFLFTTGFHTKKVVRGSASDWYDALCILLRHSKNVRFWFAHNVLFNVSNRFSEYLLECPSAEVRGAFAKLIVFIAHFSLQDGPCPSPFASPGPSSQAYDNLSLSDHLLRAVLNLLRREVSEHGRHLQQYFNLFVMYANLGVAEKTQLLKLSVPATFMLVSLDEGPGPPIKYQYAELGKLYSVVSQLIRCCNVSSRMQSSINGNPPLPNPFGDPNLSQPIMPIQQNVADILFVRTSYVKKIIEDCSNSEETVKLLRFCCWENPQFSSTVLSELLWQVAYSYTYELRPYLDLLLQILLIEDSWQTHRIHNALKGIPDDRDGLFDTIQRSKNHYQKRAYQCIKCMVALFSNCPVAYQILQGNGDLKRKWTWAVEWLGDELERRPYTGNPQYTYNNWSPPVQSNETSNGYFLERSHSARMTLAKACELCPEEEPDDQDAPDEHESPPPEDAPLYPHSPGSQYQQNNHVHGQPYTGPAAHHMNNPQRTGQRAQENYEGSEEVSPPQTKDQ

CN(C)S(=O)(=O)c1ccccc1CNC(=O)CCl
inactive: USP9X -0.0424 | UniProt O00487 0.0834 | UniProt O00507 -0.154 | UniProt P51784 0.0361 | UniProt Q5T2D3 -0.255 | UniProt Q8TE49 -0.178 | UniProt Q9P2H5 -0.0151 | UniProt Q9UGI0 -0.47 | YOD1 0.0246
